Data taken from PubChem BioAssay (Tox21).
Inconclusive results are not listed. A number with no mark means an inactive call. The source made the active and inactive calls. Calls come from the whole dose curve.

molecular target: Beta-2 adrenergic receptor (Homo sapiens) (UniProt P07550); experiment: Adrenergic beta2 receptor (ADRB2) small molecule antagonists, cell-based qHTS assay (AID 1963592); conditions: CHO-ADRB2 cells, isoproterenol-stimulated cAMP HTRF ratio, 0.5 h; series mostly up to 92.4 µM; activity change, negative = inhibition: at the top concentration; note: nearly all actives have a fitted effect of over 50% in size
Source text: U.S. Tox21 Program National Center for Advancing Translational Sciences [NCATS] Division of Preclinical Innovation [DPI] U.S. Environmental Protection Agency [EPA] National Institutes of Environmental Health Sciences [NIEHS] National Toxicology Program [NTP] U.S. Food and Drug Administration [FDA] Tox21 Assay Overview: Beta adrenergic receptors (Beta-ARs) belong to the G-protein coupled receptor (GPCR) superfamily, includes three subtypes - beta1, beta2, and beta3. Beta1-AR is the predominant receptor subtype expressed in the heart, and beta2-AR is expressed in the kidney, lung, blood vessel and in the heart, and beta3 is found in the adipocytes. Beta1 and 2 ARs couple to Gs protein and elevate cyclic adenosine mono phosphate (cAMP), which activates protein kinase A and leads to the downstream signaling responsible for the physiological actions. Beta-AR agonists or antagonists are the most prescribed therapeutic agents for heart failure and asthma, and these were one of the first target receptors for the rational drug design. Tox21 10K compound library was screened using the cAMP-Gs dynamic assay (Cisbio Bioassays, Shelton, CT) to identify agonists/antagonists of the Gs-coupled human adrenergic, beta2 receptor (ADRB2) in the CHO-ADRB2 cell line (Codex BioSolutions, Inc. Gaithersburg, MD), which stably over-expresses ADRB2. The principle of cAMP-Gs dynamic assay is based on HTRF technology, which facilitates the fluorescence resonance energy transfer (FRET) between donor Europium cryptate and acceptor d2-labeled cAMP. The cAMP generated within cells competes with the red acceptor, d2-labled cAMP, for binding to the monoclonal anti-cAMP-cryptate (Europium donor). An increase in intracellular cAMP leads to the disruption of FRET signal, and the signal is inversely proportional to the cAMP concentration. Propranolol HCl (Sigma-Aldrich, St. Louis, MO) was used as a positive control in the screening.
Tox21 Assay Protocol Summary: CHO-ADRB2 cells were dispensed at 1,000/well in 4uL assay medium into white/solid 1536-well plates (Greiner Bio-One North America Inc., Monroe, NC) using a Multidrop Combi dispenser (ThermoFisher Scientific, Waltham, MA). The assay plates were incubated at 37C and 5% CO2 for an overnight (18-20hr). Then positive control and test compounds dissolved in DMSO were transferred to the assay plates at 23nL using a Pintool station (Wako, San Diego, CA). Following the compound and positive control transfer, 1uL agonist-stimulation mix containing 1nM Isoproterenol HCl, 100uM IBMX and 25uM Ro-20-1724 was added to each well of the assay plates using BioRAPTR Flying Reagent Dispenser (FRD, Beckman Coulter, Brea, CA). The assay plates were incubated at room temperature for 0.5hr. Then 2.5ul each d2-labled cAMP and anti-cAMP-cryptate solutions were added separately to each well of the assay plates using an FRD and the assay plates were incubated at room temperature for 1hr. The fluorescence signal was measured at two different wavelengths (665nm and 615nm) using an Envision plate reader (Perkin Elmer, Shelton, CT). Data were expressed as the ratio of 665 nm/615 nm.
% is set by controls: 0 for no effect and ±100 for the full control effect; potency is the fitted concentration of half-maximal effect.

Beta-2 adrenergic receptor (Homo sapiens), sequence (P07550 whole entry, looked up): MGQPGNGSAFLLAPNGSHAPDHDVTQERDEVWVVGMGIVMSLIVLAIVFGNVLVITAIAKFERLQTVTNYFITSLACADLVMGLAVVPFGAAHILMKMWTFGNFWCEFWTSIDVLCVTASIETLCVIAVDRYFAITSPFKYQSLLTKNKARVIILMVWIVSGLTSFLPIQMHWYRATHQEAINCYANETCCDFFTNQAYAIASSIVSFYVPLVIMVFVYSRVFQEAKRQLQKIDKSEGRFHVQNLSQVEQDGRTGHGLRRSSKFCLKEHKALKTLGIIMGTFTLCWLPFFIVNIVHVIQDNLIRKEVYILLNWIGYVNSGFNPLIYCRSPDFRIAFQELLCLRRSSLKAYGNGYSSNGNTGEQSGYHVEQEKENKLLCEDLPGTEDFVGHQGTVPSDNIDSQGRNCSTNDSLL

Row | Structure (SMILES) | activity change, negative = inhibition | Potency
1 | C[C@@H]1C[C@H]2[C@@H]3CCC4=CC(=O)C=C[C@]4(C)[C@@]3(Cl)[C@@H](O)C[C@]2(C)[C@@]1(OC(=O)c1ccco1)C(=O)CCl | -7.27% [at 42.5 µM] | 
2 | COc1cc(-c2ccc(=O)[nH]n2)ccc1OC(F)F | 1.51% [at 42.5 µM] | 
3 | COc1ccc2cc1Oc1ccc(cc1)C[C@H]1c3c(cc4c(c3Oc3cc5c(cc3OC)CCN(C)[C@@H]5C2)OCO4)CCN1C | -22.7% [at 42.5 µM] | 
4 | CC(C)CC(C)(C)C | 4.74% | 
5 | CCOC(=O)CC(=O)C(=O)OCC | -1.69% | 
6 | CCN[C@H]1C[C@H](C)S(=O)(=O)c2sc(S(N)(=O)=O)cc21 | -9.93% [at 42.5 µM] | 
7 | c1ccc(C(O[C@@H]2CCCN(CCc3ccc4c(c3)OCO4)C2)c2ccccc2)cc1 |  | 48.6 µM (active)
8 | CCCCCCCOC(=O)c1ccc(O)cc1 |  | inactive
9 | CN(C)CCCN(C)C | 3.37% [at 8.39 µM] | 
10 | SCCOCCOCCS | -22.5% | 
11 | COc1ccc(COC=O)cc1 | 0.379% | 
12 | O=c1[nH]nc(-c2ccc([N+](=O)[O-])o2)o1 | 2.76% | 
13 | O=C(CC(=O)C(F)(F)F)c1ccccc1 | -8.9% | 
14 | CCO[Si](CCCSSSSCCC[Si](OCC)(OCC)OCC)(OCC)OCC | -3.84% | 
15 | C1CCC2=NCCCN2CC1 | 0.436% | 
16 | Cc1ncc([C@@H](CCCCCCc2ccc3c(n2)NCCC3)CC(=O)O)cn1 | -11.7% | 
17 | CC(C)(C)CC(C)(C)c1ccc(OCCO)cc1 | 5.26% | 
18 | OC[C@H]1O[C@@H](n2cnc3c(=S)nc[nH]c32)[C@H](O)[C@@H]1O | 1.06% [at 42.5 µM] | 
19 | CCCC(CC)CCCCCCCN (stereo not given) | 0.526% | 
20 | O=c1c2ccccc2oc2ccccc12 | -2.89% | 

Row | Structure (SMILES) | activity change, negative = inhibition | Potency
21 | COC(=O)NCCC[Si](OC)(OC)OC | 0.355% | 
22 | O=C(c1ccc(O)c(O)c1)c1ccc(O)cc1O | -18.5% | 
23 | CCCCCCC(C)OC(=O)COc1nc(F)c(Cl)c(N)c1Cl (stereo not given) | 7.43% | 
24 | O=c1[nH]c(=O)n([C@H]2C[C@H](O)[C@@H](CO)O2)cc1F | 5.06% [at 42.5 µM] | 
25 | CC(C)NC(=O)c1ccc(C=O)cc1 | 2.72% [at 42.5 µM] | 
26 | CCc1c2c(nc3ccc(OC(=O)N4CCC(N5CCCCC5)CC4)cc13)-c1cc3c(c(=O)n1C2)COC(=O)[C@]3(O)CC | 3.1% [at 42.5 µM] | 
27 | CC1=CCCC(C)(C)C12CCC(C)O2 (stereo not given) | -0.0531% | 
28 | Cc1cccc(OCC(O)CNC(C)(C)C)c1C (stereo not given) |  | 0.0075 µM (active)
29 | Cc1ccc(C(=O)C(C)CN2CCCCC2)cc1 (stereo not given) | -8.33% [at 42.5 µM] | 
30 | CO[C@]12C[C@@H](COC(=O)c3cncc(Br)c3)CN(C)[C@@H]1Cc1cn(C)c3cccc2c13 |  | 13.3 µM (active)
31 | CCCC(CC)c1ccccc1 (stereo not given) | -0.224% | 
32 | Brc1cc(-c2ccc(Br)c(Br)c2Br)cc(Br)c1Br | 4.68% [at 42.5 µM] | 
33 | CC(=O)OCC(=O)[C@@]1(O)CC[C@H]2[C@@H]3CCC4=CC(=O)CC[C@]4(C)[C@H]3C(=O)C[C@@]21C | -6.05% [at 42.5 µM] | 
34 | O=C(O)CN(CCOCCOCCN(CC(=O)O)CC(=O)O)CC(=O)O | 0.881% [at 0.349 µM] | 
35 | CC1(C)SC(C)(C)SC(C)(C)S1 | -3.13% | 
36 | COc1ccc(CCO)cc1 | 1.46% | 
37 | C=CC(C)(C)CC(=O)OC | -1.21% | 
38 | CCc1cc(C2=C(C(=O)O)N(c3ccccc3C(F)(F)F)S(=O)(=O)c3ccccc32)cc2c1OCO2 | 21.6% | 
39 | C=C(C)C(=O)OCCOCCOC(=O)C(=C)C | -4.08% | 
40 | CCOC(=O)OC(C)OC(=O)[C@@H]1N2C(=O)[C@@H](NC(=O)[C@H](N)c3ccccc3)[C@H]2SC1(C)C (stereo not given in full) | 0.667% [at 42.5 µM] | 
